ADAM10 inh: ADAM10 inhibition, QFRET primary screen; O14672; recombinant ADAM10, EDANS/DABCYL FRET peptide cleavage, 3 h; inhibition, % at 7 µM; 370,000 tested, 0.62% active; AID 720582;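 active = inhibition above a per-campaign cutoff equal to the mean of compounds falling between control-based bounds plus 3 SD, cut at about 20% in these data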
Ecoli rRNA inh: selective bacterial rRNA inhibition in E. coli; E. coli WT GFP vs humanized-ribosome RFP mutants, fluorescence, 24 h; stronger effect = lower value; DMSO median 0, no signal -100; GFP signal change (wild-type ribosome), % (test concentration not listed); 350,000 tested, 1.6% active; AID 720706;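 active = significant combined selectivity score with lowered wild-type GFP, culture density cut under 30%, mutant RFP and density less affected; inactive = any of these conditions unmet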
ADAM17 inh: inhibits human ADAM17 | AID 720648 | P78536 | recombinant ADAM17, EDANS/DABCYL FRET peptide cleavage | inhibition, % at 6.95 µM | 370,000 tested, 0.83% active;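 active = inhibition above the mean of compounds lying between control limits plus 3 SD, set per campaign, cut at about 8.5% in these data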
Target sequence (P78536 215-824 limits assumed): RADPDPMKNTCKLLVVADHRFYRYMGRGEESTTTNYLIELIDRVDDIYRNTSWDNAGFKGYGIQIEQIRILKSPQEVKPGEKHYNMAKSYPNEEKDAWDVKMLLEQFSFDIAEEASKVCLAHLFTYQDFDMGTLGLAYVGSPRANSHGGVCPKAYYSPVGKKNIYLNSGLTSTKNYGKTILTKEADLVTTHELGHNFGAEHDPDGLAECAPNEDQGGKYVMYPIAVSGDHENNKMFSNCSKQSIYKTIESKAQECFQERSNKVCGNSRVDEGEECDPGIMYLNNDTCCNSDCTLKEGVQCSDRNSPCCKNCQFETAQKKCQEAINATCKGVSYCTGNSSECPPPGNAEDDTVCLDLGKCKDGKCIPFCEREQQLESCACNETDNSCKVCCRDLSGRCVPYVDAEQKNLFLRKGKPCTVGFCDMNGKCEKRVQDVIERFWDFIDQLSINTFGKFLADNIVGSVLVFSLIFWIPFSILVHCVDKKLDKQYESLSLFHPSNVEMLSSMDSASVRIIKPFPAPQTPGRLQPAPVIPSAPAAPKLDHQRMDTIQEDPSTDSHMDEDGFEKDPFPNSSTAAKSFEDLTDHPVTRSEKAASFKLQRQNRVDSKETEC
FGF22 binding: binders of recombinant human FGF22 by thermal shift | 340,000 tested, 1.5% active | activity (Tm shift, normalised), % at 9.99 µM | SYPRO orange fluorescence; percent of sucrose octasulfate shift, DMSO zero | Q9HCT0 | AID 651658;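 active = mean Tm shift, scaled 0 neutral to 100 positive control, at about 1.3% or above, every replicate too, limit read from the data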
proKLK7 act: proKLK7 (human) activation, primary screen | P49862 | purified proKLK7, EDANS-DABCYL substrate fluorescence; 100% is mature enzyme control, 0% vehicle | activation, % at 7 µM | 370,000 tested, 0.9% active | AID 652039;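 active = activation above the mean of all tested compounds plus 3 SD, computed per campaign excluding outliers beyond control limits, cut at about 13% in these data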
Of the large screens only hits and unclear results are named; the others gave an inactive call. Shown are actives, neighbours in structure and some others; about 3.8% of the full set was active somewhere.

Cc1cccc(NS(=O)(=O)c2c(C(=O)N3CCCC3)c(C)n(C)c2C)c1	none
CCOC(=O)c1ccc(NC(=O)c2cccc(C)c2[N+](=O)[O-])cc1	none
COc1ccc(NC(=O)CCSc2ccc(C)cc2)cc1	none (no result: Ecoli rRNA inh)
C[C@H]1CN(C)C(=O)Cc2cc(N)ccc2O[C@@H]1CN(C)C(=O)OC(C)(C)C	none (no result: ADAM10 inh, ADAM17 inh, FGF22 binding, proKLK7 act)
CSc1ccc(/C=C/C(=O)OCC(=O)NC2CCCCCC2)cc1	none
COc1ccc(-c2ccnc3nc(N4CCOCC4)nn23)cc1	proKLK7 act 44.2 (no result: Ecoli rRNA inh, FGF22 binding)
Cc1ccc(S(=O)(=O)/N=C(/Nc2c(C)cccc2C)c2ccccc2)cc1	Ecoli rRNA inh -36
CC(=O)c1ccc(N2CCN(C(=O)C3CCCN(c4ncnc5c4nc4n5CCCCC4)C3)CC2)cc1 (centres undefined)	none
COc1ccc(CCNC(=O)CO/N=C/c2cc3c(cc2Br)OCO3)cc1OC	Ecoli rRNA inh -36
Cc1ccc(/C=N/NC(=O)c2cc(C3CC3)nc3ccccc23)o1	FGF22 binding 43
CCCOC(c1ccccc1)(c1ccccc1)C(Oc1nc(C)cc(C)n1)C(=O)O (centres undefined)	Ecoli rRNA inh -19.2
Cc1cc(=O)[nH]c(N/N=C/C=C/c2ccccc2)n1	none
Cc1cccc(C(=O)Nc2ccc(O)c3c(=O)cc(-c4ccccc4Cl)oc23)c1	FGF22 binding 45
Cc1ccc(Nc2nc(N)c(C#N)c(CC#N)c2C#N)cc1	FGF22 binding 44
Cc1ccc(NC(=O)COC(=O)CCc2c[nH]c3ccccc23)cc1[N+](=O)[O-]	FGF22 binding 43 (no result: Ecoli rRNA inh)
O=C(c1cccs1)N1CCCc2ccccc21	Ecoli rRNA inh -23.6
O=C(CCN1C(=O)c2cccc3cccc(c23)C1=O)NCc1ccco1	FGF22 binding 43.6
CNC[C@@H]1OCCCC[C@H](C)Oc2ccc(NS(=O)(=O)c3ccc(C)cc3)cc2C(=O)N([C@H](C)CO)C[C@H]1C	none (no result: ADAM10 inh, ADAM17 inh, proKLK7 act)
Cc1cc(C)c(COCc2cc(/C=N/O)c(C)cc2C)cc1/C=N/O	Ecoli rRNA inh -36.2
Cc1ccc2oc(-c3ccco3)cc(=O)c2c1	none
COc1ccc(N=Cc2c(O)n(-c3cccc(C)n3)c(=O)c3ccccc23)cc1	none (no result: Ecoli rRNA inh, FGF22 binding)
O=C(c1c(O)cc(O)cc1O)C1c2c(cc(O)c3c2O[C@H](c2ccc(O)cc2)[C@@H](O)C3)OC1c1ccc(O)cc1 (some centres undefined)	FGF22 binding 1.5
COc1ccccc1N(C)S(=O)(=O)c1ccc(C(=O)Nc2cccc(Br)c2)cc1	Ecoli rRNA inh -33.8
COc1ccc(NC(=O)N(C)C[C@@H]2Oc3ccc(NS(=O)(=O)c4ccc(Cl)cc4)cc3C(=O)N([C@@H](C)CO)C[C@@H]2C)cc1	none (no result: ADAM10 inh, ADAM17 inh, proKLK7 act)
COc1ccc(Nc2nc(N)nc(CSc3nccn3C)n2)cc1	FGF22 binding 43.6
COc1ccc(NC(=O)Nc2ccc3c(c2)[C@@H]2C[C@H](CC(=O)N[C@@H](C)c4ccccc4)O[C@H](CO)[C@@H]2O3)cc1	none (no result: ADAM10 inh, ADAM17 inh, proKLK7 act)
CCNC(=O)[C@@H]1[C@@H](CO)[C@@H]2Cn3c(ccc(-c4cccnc4)c3=O)[C@@H]2N1Cc1ccc2c(c1)OCO2	none (no result: ADAM10 inh, ADAM17 inh, proKLK7 act)
Cn1cccc1/C=C1/SC(=O)N(CC(=O)N2CCCC2)C1=O	FGF22 binding 43.4
CCc1nc2ccccc2c(=O)n1NC(=O)c1c(O)c2ccccc2n(CC)c1=O	Ecoli rRNA inh -29.7
COc1ccc2c3c(n(C)c2c1)[C@H](CO)N(CC1CC1)CC31CN(C(=O)c2ccc(F)cc2)C1	none (no result: ADAM10 inh, ADAM17 inh, FGF22 binding, proKLK7 act)
CCn1c(C)csc1=NC(=O)c1ccccc1O	Ecoli rRNA inh -23.1
NC(=O)C1CCN(C(=O)c2ccc3c(=O)n(Cc4ccco4)c(SCC(=O)c4ccccc4)nc3c2)CC1	FGF22 binding 43.7
CN1CCN(c2ccc(NC(=O)c3ccc([N+](=O)[O-])o3)cc2Cl)CC1	none
O=C(O)c1ccccc1NSc1ccccc1[N+](=O)[O-]	none
COCc1[nH]nc2c1C(c1ccc(F)cc1)N(c1ccc(OC)cc1)C2=O (centres undefined)	FGF22 binding 43
Cc1ccc(C)c(NC(=O)CSc2nc(C)cc(C)c2C#N)c1	none (no result: Ecoli rRNA inh, FGF22 binding)
CCN(Cc1ccccc1)S(=O)(=O)c1ccc2c(c1)NC(=O)CC(=O)N2	FGF22 binding 43.5
O=C(C[C@@H]1CC[C@H]2[C@@H](COC[C@H](O)CN2Cc2cccc(-c3ccncc3)c2)O1)N1CCN(c2ccccc2)CC1	none (no result: ADAM10 inh, ADAM17 inh, proKLK7 act)
COc1ccccc1CNC(=O)c1cc(-c2ccccc2)nn1CC1CC(c2cccc([N+](=O)[O-])c2)=NO1 (centres undefined)	ADAM10 inh 20.0
COc1ccc2c3c(n(C)c2c1)[C@@H](CO)N(C)CC31CCN(S(C)(=O)=O)CC1	none (no result: ADAM10 inh, ADAM17 inh, FGF22 binding, proKLK7 act)
CCNC1(C(N)=O)CCN(Cc2ccccc2)CC1	none
O=C(C[N+]1(CC#Cc2ccccc2)CCOCC1)c1ccc(Cl)cc1	Ecoli rRNA inh -24
COc1ccc(NC(=O)Nc2cc(C(C)(C)C)on2)cc1OC	Ecoli rRNA inh -26.3
CC(C)CC#Cc1cnc2c(c1)C(=O)N([C@H](C)CO)C[C@@H](C)[C@H](CN(C)C(=O)C1CCOCC1)O2	none (no result: ADAM10 inh, ADAM17 inh, proKLK7 act)
CCCCN(CC)CCCNC(=O)c1cn(CC)c2ccc(S(=O)(=O)N3CCc4ccccc4C3)cc2c1=O	FGF22 binding 43.0
C#CCOCCOCCOCCNc1nc(N2CCN(C(=O)CCCCCCCCCCNC(=O)[C@H]([C@@H](C)CC)n3cc(CCCCN=C(N)N)nn3)CC2)nc(N2CCN(C(=O)CCCCCCCCCCNC(=O)[C@@H]([C@H](C)O)n3cc(C)nn3)CC2)n1	Ecoli rRNA inh -40.3 (no result: ADAM10 inh, ADAM17 inh, FGF22 binding, proKLK7 act)
CN(C)CCN(Cc1ccco1)C(=O)c1cc2c(Cl)nc3ccccc3c2s1	Ecoli rRNA inh -33
CCCC(=O)Nc1ccc2c(c1)C(=O)N(C)[C@H]1CC[C@H](CC(=O)O)O[C@H]1CO2	none (no result: ADAM10 inh, ADAM17 inh, proKLK7 act)
O=C(c1ccc(F)cc1)N1CCCCN2[C@H](CO)[C@H](c3ccc(-c4ccc(F)cc4)cc3)[C@H]2C1	none (no result: ADAM10 inh, Ecoli rRNA inh, ADAM17 inh, proKLK7 act)
O=S(=O)(Nc1ccc(-c2cn3ccccc3n2)cc1)c1ccccc1	none
CC(=O)N1C[C@H]2[C@@H](c3ccccc31)[C@H](CO)N2C(=O)CC1CC1	none (no result: ADAM10 inh, ADAM17 inh, proKLK7 act)
CCN(CC)C(=O)CN1C(=O)C2(NC(=O)c3ccccc3N2)c2ccccc21 (centres undefined)	none (no result: FGF22 binding)
COc1ccc(NC(=O)O[C@H]2[C@H](OC(=O)Nc3ccc4c(c3)OCO4)[C@H](OC(=O)Nc3ccc4c(c3)OCO4)[C@@H](OC)O[C@@H]2CO)cc1	none (no result: ADAM10 inh, Ecoli rRNA inh, ADAM17 inh, proKLK7 act)
Cn1cnc(S(=O)(=O)N[C@H]2C=C[C@@H](CC(=O)N3CCN(c4ccccc4)CC3)O[C@@H]2CO)c1	none (no result: ADAM10 inh, ADAM17 inh, proKLK7 act)
O=C(C[C@H]1C[C@@H]2c3cc(NC(=O)CC4CC4)ccc3O[C@@H]2[C@H](CO)O1)NCc1cccc(F)c1	none (no result: ADAM10 inh, ADAM17 inh, proKLK7 act)
Fc1ccc(Cn2c(SCc3ccc(F)c(F)c3)nnc2C(F)(F)F)cc1	none (no result: Ecoli rRNA inh, FGF22 binding)
CO[C@@H]1CN(C)C(=O)c2cc(NC(C)=O)ccc2OC[C@H](C)N(C(=O)c2ccccn2)C[C@@H]1C	none (no result: ADAM10 inh, ADAM17 inh, proKLK7 act)
COc1ccc(C(=O)Nc2ccc3c(c2)OC[C@@H](C)N(C(C)=O)C[C@H](C)[C@@H](OC)CN(C)C3=O)cc1	none (no result: ADAM10 inh, ADAM17 inh, proKLK7 act)
